Experimental data: PubChem BioAssay (NCATS)
Inconclusive results are not listed. A number with no mark means an inactive call. The source made the active and inactive calls. Calls come from the whole dose curve; as a rule, active = well fitted cell-killing curve with a large enough effect; inconclusive = small, poorly fitted or top-dose-only effect; inactive = flat fitted curve, though single readings scatter. Non-standard residues stand in square brackets, D forms with d. Residues, ends and D or L forms follow the SMILES beside them. *: point of attachment. Nva = CCC[C@H](N)C(=O)O; Cbz = O=C(OCc1ccccc1)*

experiment: qHTS of pediatric cancer cell lines to identify multiple opportunities for drug repurposing: Primary screen for TC32 cells (AID 1347089); conditions: TC32 Ewing sarcoma viability, CellTiter-Glo luminescence, 48 h; series mostly up to 45.8 µM; activity change, negative = cytotoxic: at the top concentration; note: nearly all actives have a fitted effect of over 60% in size
From the text: Drug repurposing or repositioning has been offered as a strategy for drug development in oncology programs. This approach has special potential for childhood cancers and other rare or orphan diseases, where the expected return on new drug development has been a disincentive to pharmaceuticals.
In this project we exploit the poly-pharmacology of drugs to discover new indications via phenotypic screening of a panel of 19 well-characterized cell lines derived from solid tumors seen in children and adolescents. The goal is to identify approved drugs with previously unrecognized anticancer properties that has the potential to reveal new mechanisms and biological processes involved in carcinogenesis or drug resistance. We employed a titration-based paradigm (quantitative high-throughput screening or qHTS), where all compounds were tested at multiple concentrations for their effect on cell viability. Concentration-response curves (CRCs) were derived directly from the primary screen, and both potency and efficacy values were used to identify compounds with robust bioactivity profiles. We screened the NIH Chemical Genomics Center (NCGC) Pharmaceutical Collection (NPC) and Mechanism Interrogation Plate (MIPE) small molecule collections of approved and investigational compounds against these cell lines; and measured metabolically active cells after 48 hours of compound treatment as a proxy for cell viability.
Assay Submitter: Nathalia J. Martinez, National Center for Advancing Translational Sciences, National Institutes of Health, Rockville, MD, USA; email: natalia.martinez@nih.gov
[1] Shen, M et al. Quantitative high-throughput phenotypic screening of pediatric cancer cell lines identifies multiple opportunities for drug repurposing. Oncotarget 2017 Dec 19;9(4):4758-4772. PMID 29435139.
The cells were obtained from University of North Carolina (UNC), Pediatric Preclinical Testing Program (PPT), and Coriell Institute (CI).
qHTS cell viability assay:
Cells were assayed in growth media at a density of 500-1,000 cells/well. Five microliters of cells were dispensed into 1,536-well, white, solid-bottom, TC-treated plates (Greiner Bio One) using a multidrop dispenser and incubated at 37 degrees C, 5% CO2, under a humidified atmosphere for 5 hours. Twenty-three nanoliters of compounds and controls (neutral control DMSO or positive control bortezomib at final concentration of 2.3 uM) were subsequently transferred by Kalypsys pintool. For primary screens, the MIPE collection was tested at 11-point dilutions (final concentrations range from 0.78 nM to 46 µM) and the NPC collection at 8-point dilutions (final concentrations range from 0.59 nM to 46 µM). Compounds tested in follow-up screens were assayed at 11-point dilutions. Cells were incubated for 48 hours, followed by addition of 3 uL of CellTiter-Glo (Promega). After a 15min incubation at room temperature, samples were analyzed for luminescence intensity using a ViewLux High-throughput CCD imager equipped with clear filters.
% is set by controls: 0 for no effect and ±100 for the full control effect; potency is the fitted concentration of half-maximal effect.

Row | Compound | activity change, negative = cytotoxic | Potency
1 | CC(=O)O[C@H]1C[C@@H]2CC[C@H]3[C@H]4C[C@H]([N+]5(C)CCCCC5)[C@@H](OC(C)=O)[C@@]4(C)CC[C@@H]3[C@@]2(C)C[C@H]1N1CCCCC1 | 5.96% | 
2 | COc1cc(C)c(C=CC(C)=CC=CC(C)=CC(=O)O)c(C)c1C | 0.521% | 
3 | O=C(O)CCCCCC(=O)NN=C1CCCC1 | 5.17% | 
4 | NC(=O)c1cccc(-c2cccc(OC(=O)NC3CCCCC3)c2)c1 | 14.2% | 
5 | Nc1cccc2c1C(=O)N(C1CCC(=O)NC1=O)C2=O (stereo not given) | 9.45% | 
6 | NC1=N[C@H]2[C@H](CS[C@H]2CCCCC(=O)O)N1 | 14.8% [at 16 µM] | 
7 | Nc1ccc(C(=O)Nc2cccc(-c3nc(N4CCOCC4)c4oc5ncccc5c4n3)c2)cn1 | -13.9% | 
8 | C[C@H](NC(=O)[C@@H](O)c1cc(F)cc(F)c1)C(=O)N[C@@H]1C(=O)N(C)c2ccccc2-c2ccccc21 | 9.03% | 
9 | CN[C@@H]1C[C@H]2O[C@@](C)([C@H]1OC)n1c3ccccc3c3c4c(c5c6ccccc6n2c5c31)C(=O)N[C@H]4O |  | 2940 nM (active)
10 | Cc1cc(Nc2ncc3c(n2)N(C)C(=O)N(c2cc(NC(=O)c4cccc(C(F)(F)F)c4)ccc2C)C3)n(C)n1 |  | 1470 nM (active)
11 | CC(C)(O)CC[C@@H](O)[C@](C)(O)[C@H]1CC[C@@]2(O)C3=CC(=O)[C@@H]4C[C@@H](O)[C@@H](O)C[C@]4(C)[C@@H]3CC[C@]12C | 3.11% | 
12 | Cn1cc(C=CC(=O)c2cccc(F)c2)cc1C=CC(=O)NO | 9.51% | 
13 | CC(C)(C)[N+]([O-])=Cc1ccc(S(=O)(=O)O)cc1S(=O)(=O)O | 8.48% | 
14 | CCC[C@@H](C=O)NC(=O)[C@H](CC(C)C)NC(=O)[C@H](CC(C)C)NC(=O)OCc1ccccc1 (Cbz-Leu-Leu-[Nva]-aldehyde) |  | 3700 nM (active)
15 | O=C(NCc1ccccc1)[C@H](Cc1ccccc1)NC(=O)[C@@H]1O[C@@H]1C(=O)NCCc1ccc(O)cc1 | 0.608% | 
16 | c1ccc2c(Oc3nc(Nc4ccc(N5CCOCC5)cc4)c4ncn(C5CCCCC5)c4n3)cccc2c1 | 9.11% | 
17 | C[C@@H]1[C@H](C)CC[C@]2(C(=O)O)CC[C@]3(C)C(=CC[C@@H]4[C@@]5(C)C[C@@H](O)[C@H](O)[C@@](C)(CO)[C@H]5CC[C@]43C)[C@@H]12 | 9.11% | 
18 | COc1ccc(S(=O)(=O)Nc2cc(-c3c(O)ccc4ccccc34)c(O)c3ccccc23)cc1 | 9.5% | 
19 | CC[C@@]1([C@@H]2O[C@@H]([C@H]3O[C@@](O)(CO)[C@H](C)C[C@H]3C)C[C@H]2C)CC[C@H]([C@]2(C)CC[C@]3(C[C@H](O)[C@@H](C)[C@@H]([C@@H](C)[C@@H](OC)[C@H](C)C(=O)O)O3)O2)O1 |  | 1610 nM (active)
20 | O=C(c1ccc(F)cc1)N1CCC[C@H](c2nc(-c3ccc(F)cc3)no2)C1 | -3.35% | 

Row | Compound | activity change, negative = cytotoxic | Potency
21 | CCCCCCCN(CC)CCCC(O)c1ccc(NS(C)(=O)=O)cc1 (stereo not given) | 8.24% | 
22 | CS[C@H]1SC[C@@H]2C(=O)N(C)[C@H](C(C)C)C(=O)OC[C@H](NC(=O)c3cnc4ccccc4n3)C(=O)N[C@H](C)C(=O)N(C)[C@@H]1C(=O)N(C)[C@H](C(C)C)C(=O)OC[C@H](NC(=O)c1cnc3ccccc3n1)C(=O)N[C@H](C)C(=O)N2C |  | 9.3 nM (active)
23 | OC[C@H]1OC(O)C[C@@H](O)[C@H]1O (stereo not given in full) | 14.5% | 
24 | Nc1ccn(C2CO[C@H](CO)O2)c(=O)n1 (stereo not given in full) | 9.9% | 
25 | Nc1nc2c(c(=O)[nH]1)N(C=O)[C@H](CNc1ccc(C(=O)N[C@@H](CCC(=O)O)C(=O)O)cc1)CN2 | 11.2% | 
26 | CC(N[C@H]1CCCC[C@H]1NC(=O)c1ccc(Cl)cc1)c1cccc2ccccc12 (stereo not given in full) | 10.2% | 
27 | Cn1cnc2c(F)c(Nc3ccc(Br)cc3F)c(C(=O)NOCCO)cc21 | 12.8% | 
28 | CC(=O)OCC(=O)[C@@]1(O)CC[C@H]2[C@@H]3CCC4=CC(=O)CC[C@]4(C)[C@@H]3C(=O)C[C@@]21C | 14.4% | 
29 | O=C(O)CCCCC(CCSCc1ccccc1)SCc1ccccc1 (stereo not given) | 6.16% | 
30 | Cc1[nH]c(C=C2C(=O)Nc3ccccc32)c(C)c1CCC(=O)O |  | 7390 nM (active)
31 | C[C@@H]1C(=O)O[C@H]2CC34[C@H]5C[C@@H](C(C)(C)C)C36[C@H](OC(=O)[C@@H]6O)O[C@@]4(C(=O)O5)[C@]21O (stereo not given in full) | 3.38% | 
32 | CC1(C)CC(O)CC(C)(C)N1[O] | 1.76% | 
33 | CC(C)N(CC[C@H](c1ccccc1)c1cc(CO)ccc1O)C(C)C | 8.98% | 
34 | N#Cc1cc(NC(=O)Nc2nnc(-c3ccncc3)s2)ccc1-c1cn[nH]c1 | 10.9% | 
35 | CN(C)CC[C@H](c1ccc(Cl)cc1)c1ccccn1 | -18.4% | 
36 | O=c1ccn([C@@H]2O[C@H](CO)[C@H](O)[C@@H]2F)c(=O)[nH]1 | 5.2% | 
37 | C=CC1=C(C(=O)O)N2C(=O)[C@@H](NC(=O)C(=NO)c3csc(N)n3)[C@H]2SC1 | 6.45% | 
38 | CCOc1cc2c(c(F)c1OCC)C(=N)N(CC(=O)c1cc(N3CCOCC3)c(OC)c(C(C)(C)C)c1)C2 | -0.722% | 
39 | CC(C)c1cc(C(C)C)c(CC(=O)NS(=O)(=O)Oc2c(C(C)C)cccc2C(C)C)c(C(C)C)c1 | 7.77% | 
40 | C[C@@]12C(=O)OC(=O)[C@@]1(C)C1CCC2O1 |  | 13100 nM (active)
